# Assay results published in the supplement of paper PMC10849652.
# The full data set covers some 8,800 targets. This sample favours those with a hit. About 0.5% of all pairs of compound and target were hits. Values without a mark were called inactive.
# Tests used:
# Assay in all cases: log2 fold change, soluble protein after heating vs DMSO (PISA); higher = thermal stabilisation; K562 lysate, 10 uM; active = over 0.2 and 3.5 SD of the protein, either way, in both replicates (recomputed)
# alvocidib = compound: CN1CC[C@H](c2c(O)cc(O)c3c(=O)cc(-c4ccccc4Cl)oc23)[C@H](O)C1 [alvocidib]
# In short: (§1)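 Quantification was by TMTpro 16plex LC-MS/MS with equalised channel sums, applied to the supernatant after 21,000xg for 90 min. Samples were crude K562 extract at 1 mg/mL protein in PBS pH 7.4 with 1 mM MgCl2, treated with 10 μM compound for 30 min, heated for 3 min across 48°C-58°C, pooled and brought to 0.5% NP-40 at 4°C. Values are log-two fold changes in thermal stability relative to solvent controls, from duplicates.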
# Tubastatin A = compound: CN1CCc2c(c3ccccc3n2Cc2ccc(C(=O)NO)cc2)C1 [Tubastatin A]
# In short: as §1
# [1] = compound: CNC(=O)C1=CC=CC=C1NC2=NC(=NC=C2Cl)NC3=C(C=C(C=C3)N4CCOCC4)OC
# In short: as §1
# defactinib = compound: CNC(=O)c1ccc(Nc2ncc(C(F)(F)F)c(NCc3nccnc3N(C)S(C)(=O)=O)n2)cc1 [defactinib]
# In short: as §1
# [2] = compound: CNc1nc(-c2ccc3c(N)n[nH]c3c2)cc(N2C[C@@H](C(=O)NC3CCCCC3)CC[C@H]2C)n1
# In short: as §1
# alisertib = compound: COc1cc(Nc2ncc3c(n2)-c2ccc(Cl)cc2C(c2c(F)cccc2OC)=NC3)ccc1C(=O)O [alisertib]
# In short: as §1
# [3] = compound: COc1cc2nc(-c3cc(F)ccc3O)nc(N[C@@H]3CNC[C@H]3C(C)(C)O)c2cc1OC
# In short: as §1
# lapatinib = compound: CS(=O)(=O)CCNCc1ccc(-c2ccc3ncnc(Nc4ccc(OCc5cccc(F)c5)c(Cl)c4)c3c2)o1 [lapatinib]
# In short: as §1
# pictilisib = compound: CS(=O)(=O)N1CCN(Cc2cc3nc(-c4cccc5[nH]ncc45)nc(N4CCOCC4)c3s2)CC1 [pictilisib]
# In short: as §1
# crizotinib = compound: C[C@@H](Oc1cc(-c2cnn(C3CCNCC3)c2)cnc1N)c1c(Cl)ccc(F)c1Cl [crizotinib]
# In short: as §1
# [4] = compound: C[C@H](C1=CC=C(C=C1)C(=O)NC2=C3C=CNC3=NC=C2)N
# In short: as §1
# duvelisib = compound: C[C@H](Nc1ncnc2nc[nH]c12)c1cc2cccc(Cl)c2c(=O)n1-c1ccccc1 [duvelisib]
# In short: as §1
# gandotinib = compound: Cc1cc(Nc2cc(CN3CCOCC3)c3nc(C)c(Cc4ccc(Cl)cc4F)n3n2)n[nH]1 [gandotinib]
# In short: as §1
# doramapimod = compound: Cc1ccc(-n2nc(C(C)(C)C)cc2NC(=O)Nc2ccc(OCCN3CCOCC3)c3ccccc23)cc1 [doramapimod]
# In short: as §1
# bafetinib = compound: Cc1ccc(NC(=O)c2ccc(CN3CC[C@H](N(C)C)C3)c(C(F)(F)F)c2)cc1Nc1nccc(-c2cncnc2)n1 [bafetinib]
# In short: as §1
# [5] = compound: Cc1cccc(CC(=O)N2CCc3c2ccc(-c2cn(C)c4ncnc(N)c24)c3F)n1
# In short: as §1
# encorafenib = compound: COC(=O)N[C@@H](C)CNc1nccc(-c2cn(C(C)C)nc2-c2cc(Cl)cc(NS(C)(=O)=O)c2F)n1 [encorafenib]
# In short: as §1
# [6] = compound: COC(=O)[C@H](CCSC)NC(=O)C1=C(C=C(C=C1)NC[C@H](CS)N)C2=CC=CC=C2
# In short: as §1
# gefitinib = compound: COc1cc2ncnc(Nc3ccc(F)c(Cl)c3)c2cc1OCCCN1CCOCC1 [gefitinib]
# In short: as §1
# tozasertib = compound: Cc1cc(Nc2cc(N3CCN(C)CC3)nc(Sc3ccc(NC(=O)C4CC4)cc3)n2)n[nH]1 [tozasertib]
# In short: as §1
# Sequence of UniProt Q8NAV1 (Q8NAV1 whole entry, looked up): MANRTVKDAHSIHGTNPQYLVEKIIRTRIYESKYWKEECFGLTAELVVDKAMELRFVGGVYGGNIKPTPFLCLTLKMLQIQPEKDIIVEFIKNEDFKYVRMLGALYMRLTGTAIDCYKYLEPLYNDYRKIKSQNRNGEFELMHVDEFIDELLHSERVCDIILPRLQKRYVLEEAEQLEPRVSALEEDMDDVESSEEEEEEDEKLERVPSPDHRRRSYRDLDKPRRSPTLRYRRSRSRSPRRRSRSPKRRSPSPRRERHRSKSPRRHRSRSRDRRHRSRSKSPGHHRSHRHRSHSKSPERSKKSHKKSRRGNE
# Sequence of UniProt P48736 (P48736 whole entry, looked up): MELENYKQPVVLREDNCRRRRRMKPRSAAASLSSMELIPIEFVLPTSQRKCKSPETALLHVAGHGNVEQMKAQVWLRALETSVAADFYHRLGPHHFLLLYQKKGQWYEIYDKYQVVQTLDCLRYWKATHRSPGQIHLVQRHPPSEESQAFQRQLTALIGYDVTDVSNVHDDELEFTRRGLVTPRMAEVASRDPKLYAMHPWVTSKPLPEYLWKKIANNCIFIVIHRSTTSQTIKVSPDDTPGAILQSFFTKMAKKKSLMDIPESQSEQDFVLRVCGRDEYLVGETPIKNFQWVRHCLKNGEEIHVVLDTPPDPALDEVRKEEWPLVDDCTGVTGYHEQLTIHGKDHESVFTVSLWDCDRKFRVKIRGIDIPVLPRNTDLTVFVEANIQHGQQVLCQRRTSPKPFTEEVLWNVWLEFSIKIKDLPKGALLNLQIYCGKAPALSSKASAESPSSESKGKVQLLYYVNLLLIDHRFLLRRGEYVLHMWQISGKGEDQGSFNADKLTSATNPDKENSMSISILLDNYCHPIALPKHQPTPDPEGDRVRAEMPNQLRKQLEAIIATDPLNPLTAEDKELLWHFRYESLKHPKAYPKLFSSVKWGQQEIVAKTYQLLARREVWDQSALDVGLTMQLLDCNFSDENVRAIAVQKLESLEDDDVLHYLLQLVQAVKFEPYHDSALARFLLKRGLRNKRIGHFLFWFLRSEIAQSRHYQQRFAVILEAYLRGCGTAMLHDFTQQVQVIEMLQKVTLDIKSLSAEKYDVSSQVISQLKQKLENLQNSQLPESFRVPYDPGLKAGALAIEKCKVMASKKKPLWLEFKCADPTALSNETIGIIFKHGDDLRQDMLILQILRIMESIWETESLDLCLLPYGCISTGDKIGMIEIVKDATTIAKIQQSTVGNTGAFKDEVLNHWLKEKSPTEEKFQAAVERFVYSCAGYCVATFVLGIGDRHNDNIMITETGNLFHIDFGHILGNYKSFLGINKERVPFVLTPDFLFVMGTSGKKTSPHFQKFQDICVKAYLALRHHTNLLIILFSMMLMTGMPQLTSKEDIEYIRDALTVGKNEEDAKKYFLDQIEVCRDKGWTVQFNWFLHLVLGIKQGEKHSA
# Sequence of UniProt Q15366 (Q15366 whole entry, looked up): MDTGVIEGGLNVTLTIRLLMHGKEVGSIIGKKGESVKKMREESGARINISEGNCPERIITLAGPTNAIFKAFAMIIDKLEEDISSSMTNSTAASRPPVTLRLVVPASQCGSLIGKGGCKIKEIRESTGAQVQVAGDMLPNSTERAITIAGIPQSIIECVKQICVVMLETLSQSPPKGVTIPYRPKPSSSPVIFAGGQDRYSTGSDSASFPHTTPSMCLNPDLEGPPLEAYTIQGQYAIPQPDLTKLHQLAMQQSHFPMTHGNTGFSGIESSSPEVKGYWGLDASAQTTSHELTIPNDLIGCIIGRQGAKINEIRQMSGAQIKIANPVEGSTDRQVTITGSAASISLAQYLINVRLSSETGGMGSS
# Sequence of UniProt P53609 (P53609 whole entry, looked up): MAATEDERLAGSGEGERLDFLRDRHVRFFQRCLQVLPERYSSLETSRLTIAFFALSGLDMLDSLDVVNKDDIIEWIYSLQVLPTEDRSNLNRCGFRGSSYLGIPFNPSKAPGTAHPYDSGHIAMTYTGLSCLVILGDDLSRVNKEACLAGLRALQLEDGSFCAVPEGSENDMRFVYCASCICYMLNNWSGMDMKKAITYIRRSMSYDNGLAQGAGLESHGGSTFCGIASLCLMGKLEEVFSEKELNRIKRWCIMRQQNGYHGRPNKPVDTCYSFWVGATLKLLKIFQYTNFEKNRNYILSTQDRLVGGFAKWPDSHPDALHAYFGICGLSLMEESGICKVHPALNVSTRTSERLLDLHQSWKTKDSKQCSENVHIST
# Sequence of UniProt Q16816 (Q16816 whole entry, looked up): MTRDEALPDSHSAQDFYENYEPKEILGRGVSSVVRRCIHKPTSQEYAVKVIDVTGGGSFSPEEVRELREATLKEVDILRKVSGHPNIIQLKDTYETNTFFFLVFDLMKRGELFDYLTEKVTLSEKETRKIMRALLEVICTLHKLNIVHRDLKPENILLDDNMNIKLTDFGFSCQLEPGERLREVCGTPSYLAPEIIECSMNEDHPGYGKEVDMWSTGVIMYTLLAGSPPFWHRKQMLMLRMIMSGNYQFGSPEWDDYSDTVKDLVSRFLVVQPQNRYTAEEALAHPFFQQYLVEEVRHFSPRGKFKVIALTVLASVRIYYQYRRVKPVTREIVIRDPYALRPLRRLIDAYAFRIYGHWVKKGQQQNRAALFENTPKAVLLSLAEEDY
# Sequence of UniProt O00329 (O00329 whole entry, looked up): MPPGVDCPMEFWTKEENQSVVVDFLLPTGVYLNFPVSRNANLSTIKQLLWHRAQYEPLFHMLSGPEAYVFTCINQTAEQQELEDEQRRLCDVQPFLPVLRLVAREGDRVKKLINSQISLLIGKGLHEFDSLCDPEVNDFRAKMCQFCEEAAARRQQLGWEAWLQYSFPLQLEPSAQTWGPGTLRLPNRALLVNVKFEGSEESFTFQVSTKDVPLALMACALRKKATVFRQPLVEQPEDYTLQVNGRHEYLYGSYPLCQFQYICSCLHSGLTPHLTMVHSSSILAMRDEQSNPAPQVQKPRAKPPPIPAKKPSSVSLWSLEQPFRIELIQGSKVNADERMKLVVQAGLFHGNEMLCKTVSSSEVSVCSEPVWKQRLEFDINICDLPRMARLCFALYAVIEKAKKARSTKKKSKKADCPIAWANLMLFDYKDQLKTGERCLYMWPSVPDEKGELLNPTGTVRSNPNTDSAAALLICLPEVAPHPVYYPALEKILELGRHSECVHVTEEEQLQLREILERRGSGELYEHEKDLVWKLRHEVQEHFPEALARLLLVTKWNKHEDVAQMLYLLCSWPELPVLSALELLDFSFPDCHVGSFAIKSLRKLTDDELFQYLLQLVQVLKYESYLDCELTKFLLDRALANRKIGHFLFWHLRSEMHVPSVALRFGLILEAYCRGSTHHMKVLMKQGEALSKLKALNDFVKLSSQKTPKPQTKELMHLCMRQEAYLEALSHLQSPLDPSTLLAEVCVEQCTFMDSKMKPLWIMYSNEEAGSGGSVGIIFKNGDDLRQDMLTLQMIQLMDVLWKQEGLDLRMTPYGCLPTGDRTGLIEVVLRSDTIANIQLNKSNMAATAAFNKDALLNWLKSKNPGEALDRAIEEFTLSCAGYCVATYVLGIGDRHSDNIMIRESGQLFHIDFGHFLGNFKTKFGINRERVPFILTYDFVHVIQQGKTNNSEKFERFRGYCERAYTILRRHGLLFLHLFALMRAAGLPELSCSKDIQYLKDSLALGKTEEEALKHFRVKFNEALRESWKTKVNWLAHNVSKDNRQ
# Sequence of UniProt Q13362 (Q13362 whole entry, looked up): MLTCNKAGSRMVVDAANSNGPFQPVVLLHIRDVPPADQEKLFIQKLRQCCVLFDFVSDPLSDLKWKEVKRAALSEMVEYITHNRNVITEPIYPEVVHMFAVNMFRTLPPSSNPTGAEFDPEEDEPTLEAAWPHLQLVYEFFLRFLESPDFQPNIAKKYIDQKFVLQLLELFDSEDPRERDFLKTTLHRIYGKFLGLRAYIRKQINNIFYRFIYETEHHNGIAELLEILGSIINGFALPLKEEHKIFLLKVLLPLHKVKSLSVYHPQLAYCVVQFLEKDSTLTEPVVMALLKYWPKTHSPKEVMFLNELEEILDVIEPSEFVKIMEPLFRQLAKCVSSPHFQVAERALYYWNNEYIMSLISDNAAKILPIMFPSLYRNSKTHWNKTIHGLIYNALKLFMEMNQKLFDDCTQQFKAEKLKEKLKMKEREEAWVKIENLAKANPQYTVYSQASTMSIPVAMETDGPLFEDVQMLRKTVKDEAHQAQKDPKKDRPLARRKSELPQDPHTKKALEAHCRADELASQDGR
# Sequence of UniProt Q9ULR3 (Q9ULR3 whole entry, looked up): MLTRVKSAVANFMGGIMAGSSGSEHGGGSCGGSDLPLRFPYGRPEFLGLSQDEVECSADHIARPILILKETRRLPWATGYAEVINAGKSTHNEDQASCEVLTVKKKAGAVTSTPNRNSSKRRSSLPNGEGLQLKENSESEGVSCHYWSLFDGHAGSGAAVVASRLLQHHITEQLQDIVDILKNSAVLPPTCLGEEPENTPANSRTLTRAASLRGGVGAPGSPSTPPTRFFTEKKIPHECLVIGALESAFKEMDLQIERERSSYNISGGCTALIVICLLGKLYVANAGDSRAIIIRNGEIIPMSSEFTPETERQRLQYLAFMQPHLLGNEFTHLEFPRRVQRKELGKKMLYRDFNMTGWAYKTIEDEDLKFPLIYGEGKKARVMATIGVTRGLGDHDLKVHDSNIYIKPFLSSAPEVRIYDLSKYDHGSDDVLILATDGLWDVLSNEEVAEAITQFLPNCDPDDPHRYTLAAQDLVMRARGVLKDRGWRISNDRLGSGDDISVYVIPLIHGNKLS
Target,log2 fold change (alvocidib),log2 fold change (Tubastatin A),log2 fold change [1],log2 fold change (defactinib),log2 fold change [2],log2 fold change (alisertib),log2 fold change [3],log2 fold change (lapatinib),log2 fold change (pictilisib),log2 fold change (crizotinib),log2 fold change [4],log2 fold change (duvelisib),log2 fold change (gandotinib),log2 fold change (doramapimod),log2 fold change (bafetinib),log2 fold change [5],log2 fold change (encorafenib),log2 fold change [6],log2 fold change (gefitinib),log2 fold change (tozasertib)
PIK3CD (UniProt O00329),-0.105,0.012,0.021,0.052,-0.047,-0.027,0.027,-0.043,0.142,-0.037,0.035,0.477 (active),0.389,0.03,-0.136,-0.016,–,–,–,–
PMPCA (UniProt Q10713),-0.006,0.049,-0.045,0.004,-0.004,-0.03,0.003,-0.02,-0.043,-0.048,-0.053,0.053,-0.004,0.079,0.046,0.025,0.001,0.04,-0.02,0.016
PICALM (UniProt H0YEH1),-0.206,0.126,0.098,0.006,0,0.049,-0.042,0.046,0.016,-0.086,-0.47 (active),-0.075,0.238,0.274,0.018,0.335 (active),-0.038,0.098,-0.036,0.152
PTK2 (UniProt Q05397),0.02,-0.033,0.54 (active),0.518 (active),-0.055,0.17,0.113,-0.116,0.038,0.414,0.007,-0.076,0.396,–,-0.008,-0.117,-0.057,-0.126,-0.022,0.026
PCBP2 isoform 3 (UniProt Q15366),0.038,-0.074,0.017,0.006,-0.075,-0.001,-0.006,-0.013,-0.008,0.079,-0.005,-0.015,-0.023,0.012,0.002,-0.042,0.049,-0.048,-0.009,0.014
PPM1H (UniProt Q9ULR3),-0.046,0.071,0.006,-0.03,0.078,–,0.05,0.013,0.016,0.021,-0.043,0,0.157,0.093,-0.079,0.038,-0.008,-0.028,–,0.021
PIK3CG (UniProt P48736),-0.033,-0.044,0.04,0.009,-0.015,0.001,–,–,–,-0.128,-0.158,0.183,0.14,0.04,-0.111,0.075,0.046,0.041,–,-0.038
PRKACA (UniProt P17612),-0.118,0.008,0.034,0.177,0.082,0.027,0.558 (active),-0.008,-0.012,0.022,-0.159,-0.059,0.115,-0.113,-0.073,0.151,-0.052,-0.059,-0.01,-0.12
PPP2R5C isoform 4 (UniProt Q13362),0.059,-0.014,-0.022,-0.01,-0.08,-0.036,0.009,-0.05,0,0.015,-0.051,0.213,-0.034,-0.11,-0.077,0.055,-0.03,-0.047,-0.007,0.025
PGGT1B (UniProt P53609),0.032,0.036,-0.068,0.022,-0.117,-0.011,-0.032,0.013,-0.012,0.01,0.013,-0.019,-0.158,0.047,0.076,-0.074,-0.039,0.454 (active),-0.021,0.083
PHKG1 isoform 2 (UniProt Q16816),-0.057,0.053,0.929 (active),0.196,-0.118,-0.185,0.763,-0.166,–,0.305,-0.553,-0.042,0.655,0.038,–,0.216,0.123,-0.078,0.202,-0.172
PRPF38A (UniProt Q8NAV1),-0.178,-0.068,-0.147,0.013,-0.004,-0.044,0.013,-0.001,0.039,-0.248,-0.399 (active),0.03,0.024,0.012,-0.055,0.121,0.115,-0.009,-0.017,-0.034
